Compounds with a hit are over-represented: about 7.4% of the library has one in this group of screens.
ELG1 genotoxic: induces genotoxicity in HEK293T cells with luciferase-tagged ELG1 | hit rate 1.3% among 330,000 | Potency, µM (series often up to 46 µM), inactives show at the highest dose activity change, positive = activation, actives largely listed as activators | HEK293T ELG1-luciferase reporter, luminescence, 16 h; also: % of control where 0% means no effect; nearly all actives have a fitted effect of over 60% in size
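HEK293T cells expressing luciferase-tagged ELG1 were treated with compound or DMSO for 16 hr at 37°C. Luciferase activity was then read after 30 min with ONE-Glo at room temperature; rising signal flags genetic stress.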
SMN2 splice up: increases expression of the SMN2 splice variant; HEK293 SMN2-luciferase splicing reporter, luminescence, 30-36 h; Potency, µM (series often up to 46.1 µM), without a hit: top-dose activity change, positive = activation, actives largely listed as activators; hit rate 2.8% among 210,000; AID 1458; also: % of control where 0% means no effect; nearly all actives have a fitted effect of over 55% in size
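HEK293 cells carry an SMN2 […]–luciferase reporter in which exon 7 inclusion puts luciferase in frame. Cells were plated 10-12 h before compound addition, then incubated 30-36 h at 37C. ONE-Glo luminescence was read; sodium butyrate at 4.5 mM final served as control.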
Rab9 prom act: activates the Rab9 promoter; Huh7 Rab9 promoter-luciferase reporter, luminescence, 24 h; Potency, µM (top dose mostly 9.22 µM), for inactives: top-dose activation, negative = inhibition, usual class: activators; hit rate 2.8% among 320,000; AID 485297; also: % of control where 0% means no effect; nearly all actives have a fitted effect of over 60% in size
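Quantitative HTS format; Huh7 Rab9-luciferase reporter cells (1500/well) receive compound 2 h post-plating, incubate 24 h at 37 °C, then get luciferase reagent for 10 min before luminescence reading.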
FLuc counter: counter-screen for miR-21 project: firefly luciferase inhibitors or activators. hit rate 6.9% among 360,000. AID 588342. purified FLuc, Km substrates, luminescence inhibition. P08659. Potency, µM (highest dose often 57.5 µM), inactives show at the highest dose activity change, negative = inhibition, usual class: inhibitors;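 also: plate controls were vehicle for no effect and reference inhibitor for full effect; nearly all actives have a fitted effect of over 55% in size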
Target sequence (P08659 whole entry, looked up): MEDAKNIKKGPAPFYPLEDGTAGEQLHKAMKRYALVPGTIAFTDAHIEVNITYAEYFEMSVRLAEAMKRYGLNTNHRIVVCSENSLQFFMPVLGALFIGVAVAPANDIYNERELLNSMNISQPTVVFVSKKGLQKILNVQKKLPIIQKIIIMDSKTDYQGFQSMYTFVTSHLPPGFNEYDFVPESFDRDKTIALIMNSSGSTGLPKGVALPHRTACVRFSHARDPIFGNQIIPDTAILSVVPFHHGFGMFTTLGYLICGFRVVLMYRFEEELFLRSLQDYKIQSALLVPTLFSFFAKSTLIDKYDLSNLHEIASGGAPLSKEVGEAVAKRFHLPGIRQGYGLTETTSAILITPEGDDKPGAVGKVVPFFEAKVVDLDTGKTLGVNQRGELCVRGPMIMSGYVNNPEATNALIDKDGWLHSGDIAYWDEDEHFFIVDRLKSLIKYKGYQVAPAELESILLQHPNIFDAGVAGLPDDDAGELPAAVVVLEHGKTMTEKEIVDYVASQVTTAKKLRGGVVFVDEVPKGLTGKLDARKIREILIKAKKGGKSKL
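Purified P. pyralis luciferase, 10 nM final, with Km-level 10 uM D-luciferin and 10 uM ATP in 50 mM Tris acetate pH 7.5, 10 mM Mg acetate, 0.01% Tween-20, 0.05% BSA; 6-point qHTS titration about 60 µM downward; luminescence read.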
KinaseGlo FLuc: counter-screen: inhibitors of Kinase-Glo firefly luciferase; Kinase-Glo luciferase, ATP luminescence, 8 min; Potency, µM (series often up to 38.3 µM), inactives show at the top dose activity change, negative = inhibition, usual class: inhibitors; Q27757; hit rate 0.28% among 200,000; AID 1379; also: % is scaled to controls: 0 for no effect and ±100 for the full control effect; nearly all actives have a fitted effect of over 60% in size
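Luminescence was the read-out, taken after 8-minute incubation at ambient temperature. Luciferase turned over luciferin with 10 uM ATP in imidazole pH 7.2 buffer containing KCl, MgCl2, Tween 20 and BSA.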
NPC1 prom act: NPC1 promoter activation | hit rate 2.4% among 320,000 | Potency, µM (highest dose often 9.22 µM), inactives show at the top dose activation, actives largely listed as activators | AID 485313 | Huh7 NPC1 promoter luciferase reporter, 24 h; also: % of control where 0% means no effect; nearly all actives have a fitted effect of over 60% in size
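Compounds in DMSO were transferred onto Huh7 NPC1-luciferase reporter cells pre-incubated 2 h; after 24 h at 37 °C, Amplite reagent was dispensed and luminescence recorded 10 min later.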
* hit, by the source's call; ? = inconclusive; . = no result given; [ ] = remark or other dose. Calls follow the shape of the dose curve; as a rule, active = well fitted curve in the direction sought with a large enough effect; inconclusive = small, poorly fitted or top-dose-only effect, or another doubt; inactive = no such curve, though single readings can be large; an effect the other way counts as inactive or inconclusive. Potency is read from the fitted curve at half-maximal effect.

SMILES	ELG1 genotoxic	SMN2 splice up	Rab9 prom act	FLuc counter	KinaseGlo FLuc	NPC1 prom act
Cc1cccc(-c2cc3c(N=O)c4ccccc4c-3n[nH]2)c1	?	3.16µM*	1.26µM*	0.536µM*	10µM*	0.708µM*
Cc1ccc(C2=NN(CC(=O)NCCC(C)C)C(=O)CC2)cc1	3.0%	.	-6.1%	0.8%	.	-0.3%
COc1ccc(OC)c(C(=O)COC(=O)c2c(OC)cccc2OC)c1	1.7%	-15.0%	4.4%	3.1%	-1.6%	-3.7%
CCCC(=O)Nc1ccc(C(=O)COC(=O)C2CC2C)cc1 (stereo not drawn)	16.2%	.	1.41µM*	1.69µM*	.	2µM*
Cc1nc(NC(=O)/C=C/c2ccc(F)cc2)sc1C(=O)N(C)C	7.3%	26.6%	-5.2%	16.9µM*	2.1%	0.5%
CC1(C)O[C@H]2[C@@H](O1)[C@@H](C(=O)Nc1ccccc1O)O[C@@H]1OC(C)(C)O[C@@H]12	.	7.6%	.	-1.9%	.	.
O=C(O)c1cc(-c2ccc3ccccc3c2)nc2ccc(F)cc12	1.5%	.	-2.6%[1.84 µM]	2.69µM*	.	-0.1%
CC(=O)NS(=O)(=O)c1ccc(NC(=O)c2oc3c(Cl)cccc3c2C)cc1	-1.2%	.	1.8%	13.5µM*	.	-0.6%
O=C(O)c1cc(N/N=C/c2cccs2)ccc1Cl	?	11.2µM*	?	9.53µM*	-0.2%	?
Cc1ccc(NCc2ccccc2)cc1	-3.9%	1.7%	-3.4%	?	-0.1%	-1.1%
COc1ccc(C(c2c(C)[nH]n(-c3ccccc3)c2=O)c2c(C)[nH]n(-c3ccccc3)c2=O)cc1OC	-0.2%	1.7%	-6.4%	19µM*	2.4%	-0.1%
O=C(Nc1cccc(-c2ccc(N3CCOCC3)nn2)c1)c1ccc(Cl)cc1	?	.	?	2.13µM*	.	?
COc1cccc(/C=N/NC(=O)c2cccs2)c1	20.6µM*	.	2.82µM*	5.36µM*	.	?
CCOc1ccc(C(=O)Nc2cc(-c3nc4ccccc4[nH]3)ccc2C)cc1[N+](=O)[O-]	-7.4%	-20.2%	-2.5%	8.49µM*	-1.8%	-0.8%
CS(=O)(=O)c1ccccc1COC(=O)Nc1ccc(Cl)cc1	2.4%	-6.5%	15.5%	?	-4.5%	19.1%
COc1ccc2c(CC(=O)Nc3cccc(S(=O)(=O)N4CCOCC4)c3)coc2c1	-0.6%	2.7%	-2.1%	?	1.3%	0.2%
CCOc1ccc(C2C=C(c3ccccc3)Nc3nnnn32)cc1 (stereo not drawn)	?	13.7%	1.58µM*	-0.3%	-0.8%	2.82µM*
CCn1c(SCC#N)nc2c(c1=O)C1(CCCC1)Cc1ccccc1-2	-4.7%	2.0%	4.8%	4.6%	0.7%	-7.0%
CC(C)(CCC(C)(C)c1ccccc1)c1ccccc1	.	-11.5%[9.22 µM]	.	.	-5.0%[7.66 µM]	.
COc1ccccc1NC(=O)c1ccc(-c2ccccc2F)o1	7.6%	?	?	-8.2%[2.3 µM]	0.4%	18.1%
CCc1nc(NC(=O)c2sc(C)nc2C)sc1C(=O)OC	5.4%	.	12.6%	?	.	11.9%
CC(=O)Nc1nc2cc3c(cc2s1)OCCO3	?	.	1.41µM*	7.57µM*	.	1.58µM*
COc1ccc(-c2cc(C(=O)N3CCc4ccccc4C3)no2)cc1	23.8%	2.2%	-3.6%	16.9µM*	-4.1%	1.0%
COCCn1c(C)cc(C(=O)COC(=O)c2ccc3ncsc3c2)c1C	?	15.3%	2.82µM*	6.75µM*	-2.9%	2.82µM*
O=C(Nc1cccnc1)c1cc(-c2ccc(Cl)c(Cl)c2)on1	22.9%	.	-1.7%	?	.	-3.2%
SMILES	ELG1 genotoxic	SMN2 splice up	Rab9 prom act	FLuc counter	KinaseGlo FLuc	NPC1 prom act
COc1ccc(-c2csc(NCc3ccco3)n2)cc1	?	12.6µM*	0.562µM*	1.07µM*	-5.2%	0.891µM*
CCOC(=O)c1c(N)sc(C)c1-c1ccccc1	.	.	.	.	-1.9%[39.9 µM]	.
Cc1ccc(C)c(N2CCN(C(=O)c3c4c(nc5ccccc35)C(=O)N(C3CCCCC3)C4)CC2)c1	.	.	.	-7.4%	.	.
COc1ccccc1C(=O)O/N=C(\c1ccccc1)c1ccncc1	0.3%	-0.3%	-3.9%	-0.3%	3.2%	-1.5%
Cn1nccc1C(=O)Nc1ccn(C23CC4CC(CC(C4)C2)C3)n1	?	-55.8%	-1.7%	26.9µM*	3.5%	6.8%
COc1cccc(N2CCN(c3ccc4nnc(CCC(=O)Nc5ncccc5C)n4n3)CC2)c1	-5.9%	.	4.1%	1.1%	.	0.8%
O=C(Nc1ccccc1)Nc1ccc(F)cc1F	?	?	4.47µM*	12µM*	-5.6%	?
COc1cc(/C=N/NC(=O)c2ccoc2C)ccc1O	12.4%	?	16.0%	13.5µM*	-16.0%	9.1%
CCN(CC)c1ccc(N=Nc2nn(C)c(C)c2[N+](=O)[O-])cc1	5.8µM*	14.1µM*	1.41µM*	1.69µM*	-19.8%	0.794µM*
O=C(CCn1c(=O)sc2ccccc21)NCCC1=CCCCC1	-7.8%	4.1%	3.2%	-3.5%	-3.7%	2.1%
CCOC(=O)C1CCN(C(=O)COC(=O)CNC(=O)c2ccc(OC)cc2)CC1	-5.0%	12.9%	-4.6%	-3.8%	0.8%	0.9%
O=C(CSc1ncccc1-c1nc2ccccc2[nH]1)Nc1ccc2c(c1)OCCO2	10.7%	-6.4%[1.84 µM]	19.6%	26.9µM*	-1.7%	6.9%
Cc1oncc1C(=O)Nc1ccc(C(F)(F)F)cc1	?	11.2µM*	1.41µM*	?	-3.6%	?
CCOc1ccc(-c2cc(C(=O)O)c3ccccc3n2)c(OCC)c1	-1.7%	117.6%	-2.3%	16.9µM*	-0.3%	-1.2%
CCn1nc(C(=O)OCC(=O)c2ccc3c(c2)OCCO3)c2ccccc2c1=O	-0.9%	-7.5%	-6.4%	2.39µM*	-3.1%	-0.2%
CC1CC(=O)c2cnc(Nc3ccccc3)nc2C1 (stereo not drawn)	5.8µM*	11.2µM*	3.55µM*	9.53µM*	-10.7%	3.16µM*
COc1ccc(CCC(=O)OCC(=O)Nc2sccc2C(N)=O)cc1	0.8%	.	-5.0%	?	.	-0.4%
O=C(Nc1nnc(C(F)(F)F)s1)C1COc2ccccc2O1 (stereo not drawn)	3.9%	-28.4%	27.1%	?	16.3%	28.1%
CCOc1c(Br)cc(C2C=C(C(=O)O)Nc3ncnn32)cc1OC (stereo not drawn)	.	7.8%	.	-3.2%	.	.
Cc1ccc(N=Nc2c(O)[nH]c3ccc(F)cc23)cc1	?	.	2.82µM*	?	.	3.16µM*
CCc1ccc(NC(=O)c2sc3ncnc(N(C)C4CCCCC4)c3c2C)cc1	.	.	.	-17.6%	.	.
CCN(C(=O)c1ccco1)c1nnc(-c2cccnc2)s1	?	.	?	13.5µM*	.	?

From PubChem
